# Bioassay records from PubChem.
# Pf growth 96h – Primary qHTS for delayed death inhibitors of the malarial parasite plastid, 96 hour incubation; P. falciparum luciferase reporter growth, 96 h; hit rate 6.9% among 320,000; Potency, µM (doses to about 28.7 µM), without a hit: top-dose activity change, negative = inhibition, actives largely listed as inhibitors; AID 504834, 2011; also: potency is read from the fitted curve at half-maximal effect; % is scaled to controls: 0 for no effect and ±100 for the full control effect
#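 Readout is luminescence from an integrated firefly luciferase in P. falciparum. Red cells, 2% hematocrit and 0.05% parasitemia final, were cultured with compound through two parasite generations (96 hours) at 37 C, 5% CO2.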
# CHX counter – Cycloheximide Counterscreen for Small Molecule Inhibitors of Shiga Toxin; cell reporter, cycloheximide protein synthesis inhibition counterscreen; max response, %; hit rate 12% among 300,000; AID 2314, 2010; in the data active = max response mostly above about 13%, no sharp cut-off; inactive = mostly below about 14%; also: read at 38.3 µM for the half of the compounds with a filed dose; 0% is about no effect
# Shiga inhibitor – A qHTS for Small Molecule Inhibitors of Shiga Toxin; inhibition, % at 38.7 µM; Vero cells, Shiga toxin protein synthesis inhibition reporter; AID 2315, 2010; hit rate 9.2% among 290,000; in the data active = inhibition mostly above about 28%, no sharp cut-off; inactive = mostly below about 43%; also: 0% is about no effect
# Pf growth 48h – Primary qHTS for delayed death inhibitors of the malarial parasite plastid, 48 hour incubation; AID 504832, 2011; hit rate 5.9% among 310,000; Potency, µM (top dose mostly 28.7 µM), for inactives: at the top dose activity change, negative = inhibition, actives largely listed as inhibitors; P. falciparum luciferase growth in erythrocytes, 48 h; also: potency is read from the fitted curve at half-maximal effect; % is scaled to controls: 0 for no effect and ±100 for the full control effect
#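 Firefly luciferase activity from engineered P. falciparum reports growth; inhibitors lower the luminescent signal. Cultures contained 2% hematocrit erythrocytes at 0.1% final parasitemia.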
# * = called active by the depositor; u = inconclusive; x = no result given; + = active, no number; [ ] = remark or other dose. A selection: hits, their analogues and other compounds. The true share with any hit is near 21%. Unless noted, calls follow the shape of the dose curve; as a rule, active = well fitted inhibition curve with a large enough effect; inconclusive = small, poorly fitted or top-dose-only effect, or another doubt; inactive = no such curve, though single readings can be large or run the other way.
SMILES,Pf growth 96h,CHX counter,Shiga inhibitor,Pf growth 48h
COCc1c(Br)c(C)nc(OCC(=O)N/N=C/c2cc(C)n(-c3ccc([N+](=O)[O-])cc3)c2C)c1C#N,u,-2,-10,12µM*
CC(=O)Nc1ccc2c(c1)nc1n2CCN(C2CCCCC2)C1,42%,29*,47,43%
CSCC[C@H](N)C(=O)N[C@@H](CCC(=O)O)C(=O)N[C@H](C(=O)NCC(=O)N[C@@H](Cc1c[nH]c2ccccc12)C(=O)N[C@@H](Cc1ccc(O)cc1)C(=O)N[C@@H](CCCNC(=N)N)C(=O)N[C@@H](CO)C(=O)N1CCC[C@H]1C(=O)N[C@@H](Cc1ccccc1)C(=O)N[C@@H](CO)C(=O)N[C@@H](CCCNC(=N)N)C(=O)N[C@H](C(=O)N[C@H](C(=O)N[C@@H](Cc1cnc[nH]1)C(=O)N[C@@H](CC(C)C)C(=O)N[C@@H](Cc1ccc(O)cc1)C(=O)N[C@@H](CCCNC(=N)N)C(=O)N[C@@H](CC(N)=O)C(=O)NCC(=O)N[C@@H](CCCCN)C(=O)O)C(C)C)C(C)C)C(C)C,x,-4,-4,x
CCOc1ccc(S(=O)(=O)n2ccc(C)n2)cc1,u,-2,-7,-6%
Cc1cccc(NC(=O)CCCC(=O)OC(C)C(=O)c2ccccc2)c1 (stereo not drawn),u,1,-7,-11%
C/C(N)=C(/C#N)C(=O)COC(=O)COc1ccc(Cl)cc1,14%,-1,3,-11%
COc1ccc(-c2cc(=O)oc3c(C)c(OC(C)C(=O)Nc4ccc(CN5CCOCC5)cc4)ccc23)cc1 (stereo not drawn),3.7µM*,-2,-4,7.4µM*
O=C(COC(=O)/C=C/c1ccccc1)NNC(=O)c1ccc([N+](=O)[O-])cc1,29%,x,x,27%
CCC[C@@H](CN[C@@H](CNC)[C@H](C)CC)NCC1CCC(C(C)(C)C)CC1 (stereo partly drawn),3.3µM*,1,-5,u
O=C(CSc1nnc(-c2ccccn2)o1)Nc1cccc(Cl)c1,85%,13,31,231%
C#CCOCCOCCOCCNc1nc(N2CCN(C(=O)CCCCCCCCCCNC(=O)Cn3cc(CCCCCN)nn3)CC2)nc(N2CCN(C(=O)CCCCCCCCCCNC(=O)Cn3cc(CCCCCN)nn3)CC2)n1,6.6µM*,x,x,1.7µM*
CNC(=S)N/N=C/c1cc(C)ccc1C,u,1,-13,-18%
Cc1cc(C)c(C)c(S(=O)(=O)N2CCC(C(=O)NCCCN3CCOCC3)CC2)c1C,0%,x,x,u
O=C(Nc1ccc(/C=C/c2nc3ccccc3o2)cc1)c1c(F)cccc1F,-36%,28*,+,-66%
CCc1nn(C(C)C(=O)NCc2cccc(OC)c2)c(=O)c2cc3occc3n12 (stereo not drawn),u,2,1,12%
COc1ccc(NC(=O)C(c2ccc(OC)cc2)N(Cc2ccco2)C(=O)CC2NC(=O)NC2=O)cc1 (stereo not drawn),u,-1,11,u
Cc1ccc2nc(NC(=O)[C@H](C)N3C(=O)C4CC=CCC4C3=O)sc2c1 (stereo partly drawn),20%,33*,37*,60%
O=C(Nc1ccc(Br)cc1)c1cnc[nH]1,u,39*,64*,x
CC(=O)c1cccc(N(C(=O)c2ccccn2)C(C(=O)NC2CCCCC2)c2cccs2)c1 (stereo not drawn),1.7µM*,0,16,2.6µM*
OCCCNC(=S)Nc1ccc2nccnc2c1,32%,2,11,11%
CCC1(C)NC(=O)N(/N=C/c2ccc(C)s2)C1=O (stereo not drawn),94%,46*,47*,51%
Cc1ccccc1C(=O)c1cccn1CC(=O)NCCCN1CCCCC1,2%,-5,-5,10%
O=C1CCCN1C(=O)CSc1ncnc2sccc12,-4%,x,x,u
COc1c2c(cc3oc(=O)ccc13)OC(C)(C)C=C2,0.0047µM*,20*,40*,7%
O=C(Nc1cccnc1)c1cccc(NC(=O)c2ccco2)c1,43%,6,-1,7%
SMILES,Pf growth 96h,CHX counter,Shiga inhibitor,Pf growth 48h
CCn1cnc2cc(NCc3cccs3)ccc21,7%,31*,188*,124%
Cc1nc(C(C)NC(=O)CCc2nnc(Cc3c[nH]c4ccccc34)o2)cs1 (stereo not drawn),4.7µM*,11,17,-24%
Cc1nc(N)sc1C(=O)N/N=C/c1ccccc1[N+](=O)[O-],2%,36*,126*,162%
OCCC1CN(Cc2ccccc2OC2CCCC2)CCN1Cc1ccsc1 (stereo not drawn),22%,-1,-21,u
COc1cccc(/C=C2\SC(N3CCCC(C)C3)=NC2=O)c1OC (stereo not drawn),-4%,17*,56*,12%[0.00184 µM]
O=C(Nc1cc(Cl)ccc1Cl)C1CC(=O)N(c2ccccc2)C1 (stereo not drawn),-43%[1.15 µM],-4,8,-33%[1.15 µM]
COc1ccc(/C=C(/NC(=O)c2cccc([N+](=O)[O-])c2)C(=O)O)cc1OC,u,5,-9,52%
Cc1cc(C(=O)NC2CC(C)(C)Cc3c2cnn3-c2ccc(F)cc2)no1 (stereo not drawn),36%,18,37*,u
O=C(Nc1ccc(C(=O)N2CCOCC2)cc1)c1cccc([N+](=O)[O-])c1,u,-3,-4,5%
Clc1nc2c(ccc3ccccc32)[nH]1,95%,41*,71*,111%
